# In PubChem BioAssay:
# Several values for one entry are separate records, joined by “and”; a condition that tells them apart may be missing. Identical values can stand only once. Activity calls are given as the source filed them.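 Rule for the calls, unless noted: active = inhibition at or above 50% relative to wild type and mutant plate controls; inactive = inhibition below 50%.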
# Key:
# [1] = loss of swimming-algae plug formation – whole organism, Chlamydomonas reinhardtii, WT vs cilia-less mutant, absorbance, 96-well, primary screen (AID 463189); details: Chlamydomonas reinhardtii gravitaxis, OD600 absorbance, 2 days; at 10 µM; stronger effect = higher value;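 note: 0% = wild type cc124 cells in DMSO and 100% = ciliumless bld1 mutant cells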
# [2] = reduction of polyQ htt aggregates in cells – imaging, exon1htt(103Q)mCFP cells, high-content imaging, primary screen (AID 483;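 active = visual image review flags a hit and inhibition of aggregation exceeds 20%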;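 note: compound exposure lasted 3 days before fixation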;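 for nuclei count: percent of the per-plate median nuclei count of sample wells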); details: exon1htt(103Q)mCFP cell line, aggregate imaging, at 2 µM; inhibition of aggregation: stronger effect = higher value; nuclei count: measured here: cell count, toxicity
# [3] = endothelial E-selectin expression blockers – imaging, HUVEC, immunofluorescence, MLSMR starter and 10KST1 sets, primary screen (AID 487;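 active = visually confirmed hit in the image check and inhibition above 20%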;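 for inhibition: signal is fraction of cell area covered by stained E-selectin grains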;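 for nuclei count: 100% = median nuclei count of all wells on the same plate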); details: HUVEC TNFalpha-induced E-selectin immunofluorescence imaging, at 2 µM; inhibition: stronger effect = higher value; nuclei count: measured here: cell number, toxicity
# [4] = Primary imaging screen for DUSP6 inhibitors that restore phospho-Erk in transfected HeLa cells, chemical complementation (AID 609;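 active = compounds giving at least 50% inhibition in the cell-based MKP-3 phosphatase rescue imaging test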;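 for inhibition: phospho-Erk level distribution per well compared with pooled transfected vehicle control wells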); details: HeLa MKP-3 transfected, phospho-Erk imaging KS statistic, at 10 µM
# [5] = target: Dual specificity protein phosphatase 6 (Homo sapiens) (UniProt Q16828); assay: as above; details: HeLa MKP-3 transfected, phospho-Erk imaging KS statistic, at 10 µM, stronger effect = higher value
# Sequence of Dual specificity protein phosphatase 6 (Homo sapiens) (Q16828 whole entry, looked up): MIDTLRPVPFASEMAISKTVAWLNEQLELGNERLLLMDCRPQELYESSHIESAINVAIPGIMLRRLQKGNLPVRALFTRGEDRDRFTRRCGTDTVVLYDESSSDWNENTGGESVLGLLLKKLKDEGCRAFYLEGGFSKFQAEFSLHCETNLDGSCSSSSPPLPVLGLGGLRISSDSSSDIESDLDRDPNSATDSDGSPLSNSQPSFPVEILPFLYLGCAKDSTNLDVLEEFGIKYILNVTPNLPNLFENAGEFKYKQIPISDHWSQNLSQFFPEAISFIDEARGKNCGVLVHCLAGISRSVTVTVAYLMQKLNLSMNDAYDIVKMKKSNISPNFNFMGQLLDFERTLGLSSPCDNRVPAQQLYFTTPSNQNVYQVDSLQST
# [6] = target: Voltage-gated potassium channel subunit beta-2 (Rattus norvegicus) (UniProt P62483); assay: inhibitors of rat Kvbeta2 reductase activity – biochemical, NADPH fluorescence, primary screen (AID 622;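 active = fluorescence slope higher than the sample average by over 3 SD, cut at about -0.22 in these data, passing the limit was not always enough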;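 note: slope of raw intensity against log time taken from 70 to 1610 s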); details: recombinant KvBeta, 4-cyanobenzaldehyde reduction, at 10 µM, stronger effect = higher value
# Sequence of Voltage-gated potassium channel subunit beta-2 (Rattus norvegicus) (P62483 whole entry, looked up): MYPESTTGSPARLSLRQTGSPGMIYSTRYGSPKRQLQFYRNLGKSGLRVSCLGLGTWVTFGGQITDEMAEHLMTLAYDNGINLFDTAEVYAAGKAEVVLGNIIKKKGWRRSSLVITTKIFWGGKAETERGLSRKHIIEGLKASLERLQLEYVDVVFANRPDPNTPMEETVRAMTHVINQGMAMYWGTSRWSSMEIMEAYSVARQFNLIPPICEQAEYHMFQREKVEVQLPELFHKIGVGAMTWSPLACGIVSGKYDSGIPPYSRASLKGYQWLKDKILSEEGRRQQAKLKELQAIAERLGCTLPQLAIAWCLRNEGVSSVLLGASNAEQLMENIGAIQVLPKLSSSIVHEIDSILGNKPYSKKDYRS
# [7] = target: Voltage-gated potassium channel subunit beta-2 (Rattus norvegicus) (UniProt P62483); assay: enhancers of rat Kvbeta2 NADPH turnover – biochemical, NADPH fluorescence, primary screen (AID 623;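 active = NADPH fluorescence slope more negative than the mean of all samples by about 3 SD, 99.7% confidence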;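 note: fluorescence intensity change per second fitted from 20 to 320 s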); details: Recombinant KvBeta, NADPH fluorescence decrease slope, 10 min; at 10 µM; stronger effect = lower value
# [8] = target: Alpha-2C adrenergic receptor (Homo sapiens) (UniProt P18825); assay: compounds altering alpha2C-coupled GIRK flux – cell-based, HEK293 alpha2C/GIRK1/2, thallium flux, primary screen (AID 624;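 active = fluorescence slope after compound addition differing from the mean of all screened samples at 99.7% confidence, in either direction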;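 note: slope of fluorescence ratio to pre-addition baseline per second over 15 to 24 s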); details: thallium flux BTC fluorescence, at 10 µM, actives lie on both sides
# Sequence of Alpha-2C adrenergic receptor (Homo sapiens) (P18825 whole entry, looked up): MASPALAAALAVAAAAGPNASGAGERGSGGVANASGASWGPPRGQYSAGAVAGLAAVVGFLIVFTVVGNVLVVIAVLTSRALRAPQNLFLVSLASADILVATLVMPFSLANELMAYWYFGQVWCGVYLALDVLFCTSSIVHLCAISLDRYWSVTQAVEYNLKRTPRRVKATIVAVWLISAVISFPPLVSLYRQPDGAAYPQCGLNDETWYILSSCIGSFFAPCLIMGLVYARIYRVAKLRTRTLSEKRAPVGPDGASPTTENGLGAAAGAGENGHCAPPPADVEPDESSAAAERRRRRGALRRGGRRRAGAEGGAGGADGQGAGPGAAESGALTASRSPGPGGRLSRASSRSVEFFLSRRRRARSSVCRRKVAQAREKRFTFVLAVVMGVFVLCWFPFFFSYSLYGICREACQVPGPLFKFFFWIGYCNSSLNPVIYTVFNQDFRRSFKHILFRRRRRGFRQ
# [9] = inhibitors of larval lipid processing in zebrafish, primary screen, whole organism, PED6 fluorescence, gall bladder and intestine (AID 686;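 active = a full or partial loss of lipid-probe fluorescence in the fish gall bladder, intestine or both, judged by eye; inactive = no fluorescence loss, or compound toxic to the fish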;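 note: larvae 5 to 7 days old with five fish per well; signal comes from phospholipase A2 cleavage of quenched PED6 carried via bile; overnight exposure to compound and PED6 before scoring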); details: Zebrafish larvae PED6 lipid processing, fluorescence scoring
# [10] = blockers of RIG-like receptor reporter activation – cell-based, Sendai virus stimulus, luciferase, 10K MLSCN set, TLR/RLR signaling modifier project, primary screen (AID 602276;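 active = inhibition at or above 50% at 10 µM; inactive = inhibition below 50%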;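 note: firefly luciferase from ISG56 promoter only with Renilla not read in this screen; 0% = Sendai virus plus DMSO and 100% = medium plus DMSO without virus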); details: HEK293 RL24 IRF3 luciferase reporter, at 10 µM, stronger effect = higher value
# [11] = TLR3 IRF3 reporter activation blockers – cell-based, poly I:C stimulus, luciferase, 10K MLSCN set, primary screen (AID 602277;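 active = inhibition of the reporter signal at or above 50%; inactive = inhibition below 50%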); details: HEK293-TLR3 RL24 IRF3 luciferase reporter, at 10 µM, stronger effect = higher value
# [12] = measured here: cell density z-score
# [13] = measured here: nuclear c-Myc green intensity z-score
# [14] = measured here: nuclear pErk red intensity z-score, stronger effect = higher value
smiles,measurement,setting,value
NCC(O)c1cc(O)c(O)cc1F (stereo not given),inhibition,[1],1.21% (inactive)
COc1cc(C=C(C#N)C#N)cc(O)c1O,inhibition,[1],10.5% (inactive)
C[C@H]1C2Cc3ccc(O)cc3C1(C)CCN2CC1CC1 (stereo not given in full),inhibition,[1],8.28% (inactive)
CCCN1CCC[C@@H]2Cc3nc(N)ncc3C[C@H]21,inhibition,[1],4.12% (inactive)
C[N+]1(C)C2CCC1CC(OC(=O)C(CO)c1ccccc1)C2 (stereo not given),inhibition,[1],-0.808% (inactive) and 1.27% (inactive)
NC(=O)c1cc(N2CC2)c([N+](=O)[O-])cc1[N+](=O)[O-],inhibition,[1],-4% (inactive)
CCCC(C)(COC(N)=O)COC(=O)NC(C)C (stereo not given),inhibition of aggregation,[2],18.2% (inactive)
same,nuclei count,[2],100%
same,inhibition,[3],0.8% (inactive)
same,nuclei count,[3],106%
same,z-score,[4]; [12],-1.69
same,z-score,[4]; [13],0.189
same,z-score,[4]; [14],-1.67
same,inhibition,[5],-0.493% (inactive)
same,fluorescence slope,[6],-0.459 (inactive)
same,NADPH fluorescence slope,[7],1.2e-05 (inactive)
same,slope,[8],0.0053 (inactive)
same,outcome,[9],inactive
same,inhibition,[1],-1.2% (inactive) and -10.3% (inactive)
same,inhibition,[10],3.15% (inactive)
same,inhibition,[11],14.5% (inactive)
O=c1[nH]c2ccccc2n1CCCN1CCC(n2c(=O)[nH]c3cc(Cl)ccc32)CC1,inhibition of aggregation,[2],13.3% (inactive)
same,nuclei count,[2],79.8%
same,inhibition,[3],-81.4% (inactive)
same,nuclei count,[3],120%
same,z-score,[4]; [12],-1.29
same,z-score,[4]; [13],0.926
same,z-score,[4]; [14],0.563
same,inhibition,[5],12.4% (inactive)
same,fluorescence slope,[6],-0.455 (inactive)
same,NADPH fluorescence slope,[7],-4.5e-05 (inactive)
same,slope,[8],0.00301 (inactive)
same,inhibition,[1],2.96% (inactive) and 11.3% (inactive)
same,inhibition,[10],7.67% (inactive)
same,inhibition,[11],18.2% (inactive)
O=C1NCN(c2ccccc2)C12CCN(CC1COc3ccccc3O1)CC2 (stereo not given),inhibition,[1],6.88% (inactive)
COc1ccc2c(c1)C13CCCCC1C(C2)N(C)CC3 (stereo not given),inhibition,[1],6.06% (inactive)
CN(C)[C@@H]1C(=O)C(C(N)=O)=C(O)[C@@]2(O)C(=O)C3=C(O)c4c(O)cccc4[C@@](C)(O)[C@H]3[C@H](O)[C@@H]12,inhibition of aggregation,[2],62.6% (active)
same,nuclei count,[2],102%
same,inhibition,[3],-42.6% (inactive)
same,nuclei count,[3],123%
same,z-score,[4]; [12],1.9
same,z-score,[4]; [13],-1.29
same,z-score,[4]; [14],-0.511
same,inhibition,[5],8% (inactive)
same,fluorescence slope,[6],-0.459 (inactive)
same,NADPH fluorescence slope,[7],-9.9e-05 (inactive)
same,slope,[8],0.00569 (inactive)
same,outcome,[9],inactive
same,inhibition,[1],12% (inactive)
same,inhibition,[10],-6.24% (inactive)
same,inhibition,[11],5.5% (inactive)
NCc1cc(=O)[nH]o1,inhibition,[1],5.71% (inactive)
CCNC(=O)[C@H]1O[C@@H](n2cnc3c(N)ncnc32)C(O)[C@H]1O (stereo not given in full),inhibition,[1],-1.46% (inactive)
CN(N=O)c1cc(O)ccc1O,inhibition,[1],2.32% (inactive)
